Our source for the growth values is PubChem BioAssay (NCI).

Test in all cases: NCI-60 one-dose screen, 48 h (100 = growth as untreated, 0 = no growth, -100 = all killed)
In one experiment the test system is HCT-15 colon. Particulars: 10 µM.
The next experiment deals with SNB-75 CNS. The settings on record: 10 µM.
In a further experiment the test system is SNB-19 CNS. The settings on record: 10 µM.
The next experiment has as its system U251 CNS. The settings on record: 10 µM.
A further experiment deals with PC-3 prostate. The settings on record: 10 µM.
The next experiment has as its system SK-MEL-5 melanoma. The settings on record: 10 µM.
A further experiment concerns UACC-62 melanoma. Particulars: 10 µM unless noted.
Another experiment deals with LOX IMVI melanoma. Particulars: 10 µM.
In a further experiment the test system is SK-MEL-28 melanoma. Particulars: 10 µM.

About 83,000 compounds went through this panel and 20% of them were active in at least one assay; those are over-represented in the sample as a whole.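 Plates (96-well) were seeded with cells, treated with compound at one concentration, and incubated for 48 hours before percent growth was determined.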 Unmarked numbers belong to inactive results. Active and inactive are the calls of the source. How the source made its calls: active means growth percent below 10; inactive means the rest.

Regarding `CCN(CC)C(=O)/C=C(/C)c1ccccc1`, the growth in the experiment with HCT-15 colon is 104%; with SNB-75 CNS, 93.2%; in the experiment on SNB-19 CNS, 105%; in the experiment with U251 CNS, 105%; in the experiment with PC-3 prostate, 93.4%; with SK-MEL-5 melanoma it was 90.1%. Besides, the growth is 103% in the experiment with UACC-62 melanoma, 98.7% in the experiment with LOX IMVI melanoma and 106% in the experiment with SK-MEL-28 melanoma.

As for `S=C1CCCCCN1`, the growth was 100% in the experiment on HCT-15 colon; 89.1% in the experiment on SNB-75 CNS; 99.1% in the experiment with SNB-19 CNS; 111% with U251 CNS; 105% with PC-3 prostate; 107% in the experiment on SK-MEL-5 melanoma. Also, the growth in the experiment with UACC-62 melanoma is 100%; in the experiment with LOX IMVI melanoma, 101%; with SK-MEL-28 melanoma, 105%.

Take `CC1C(=O)c2ccccc2CC1C(=O)O` (configuration not stated): the growth was 115% in the experiment on HCT-15 colon; 82.2% in the experiment with SNB-75 CNS; 128% with SNB-19 CNS; 97.1% in the experiment on U251 CNS; 97.6% in the experiment on PC-3 prostate; 100% in the experiment with SK-MEL-5 melanoma. Also, the growth in the experiment on UACC-62 melanoma is 116%; in the experiment with LOX IMVI melanoma it was 92.4%; with SK-MEL-28 melanoma, 114%.

Take `C=CCNC(=O)c1ccc(OC)cc1`: the growth was 108% in the experiment with HCT-15 colon; 117% in the experiment with SNB-75 CNS; 92.1% in the experiment on SNB-19 CNS; 101% in the experiment on U251 CNS; 104% in the experiment with PC-3 prostate; 103% in the experiment with SK-MEL-5 melanoma. In addition, the growth in the experiment with UACC-62 melanoma is 99.1%; in the experiment on LOX IMVI melanoma it was 111%; with SK-MEL-28 melanoma it was 144%.

Consider `CCCCCCCO`, for which the growth in the experiment with HCT-15 colon was 95.6%; with SNB-75 CNS, 106%; in the experiment with SNB-19 CNS, 102%; with U251 CNS it was 97.8%; in the experiment with PC-3 prostate, 105%; in the experiment on SK-MEL-5 melanoma, 99.2%. Also, the growth is 97.7% with UACC-62 melanoma and 99.8% in the experiment with LOX IMVI melanoma.

As to `Nc1ncnc2c1nc(N)n2C1OC(CO)C(O)C1O` (configuration not stated), the growth in the experiment on HCT-15 colon was -7.88% (active); in the experiment with SNB-75 CNS, -75.8% (active); with SNB-19 CNS, -16.5% (active); with U251 CNS, 2.54% (active); with PC-3 prostate it was -11.7% (active); in the experiment with SK-MEL-5 melanoma it was -87.6% (active). The growth in the experiment with UACC-62 melanoma is -68.3% (active); in the experiment on LOX IMVI melanoma, -80.3% (active).

Consider `Cc1c(O)cccc1O`, for which the growth in the experiment with HCT-15 colon is 116%; in the experiment with SNB-75 CNS, 99.1%; in the experiment with SNB-19 CNS, 97.6%; with U251 CNS, 98.7%; in the experiment on PC-3 prostate, 96.9%; with SK-MEL-5 melanoma, 106%. Besides, the growth in the experiment with UACC-62 melanoma was 94.9%; in the experiment with LOX IMVI melanoma, 106%; in the experiment on SK-MEL-28 melanoma, 122%.

As for `CCN(CC)c1ccc2nc3ccc(=[N+](CC)CC)cc-3oc2c1`, the growth with HCT-15 colon was 35.5%; in the experiment on SNB-75 CNS, 1.61% (active); in the experiment with SNB-19 CNS it was -1.56% (active); in the experiment on U251 CNS, -13.9% (active); in the experiment on PC-3 prostate, 4.1% (active); with SK-MEL-5 melanoma it was -53.4% (active). Besides, the values for the growth with UACC-62 melanoma, in the experiment on LOX IMVI melanoma and with SK-MEL-28 melanoma were -39.1% (active), -22.7% (active) and 2.45% (active), respectively.

For the compound `Cc1cccc(C(=O)N(C(C)C)C(C)C)c1`, the growth with HCT-15 colon was 96.7%; in the experiment with SNB-75 CNS, 95%; in the experiment with SNB-19 CNS, 99.6%; in the experiment with U251 CNS, 92.5%; in the experiment with PC-3 prostate, 92.8%; with SK-MEL-5 melanoma, 95.3%. The figures for the growth with UACC-62 melanoma, in the experiment on LOX IMVI melanoma and with SK-MEL-28 melanoma were 96.5%, 96.1% and 103%, respectively.

With `O=c1cc2oc3cc(O)c(O)cc3c(-c3ccccc3O)c-2cc1O`, the growth in the experiment with HCT-15 colon is 91.7%; in the experiment with SNB-75 CNS it was 62.9%; in the experiment with SNB-19 CNS it was 72.5%; in the experiment on U251 CNS, 58.4%; in the experiment with PC-3 prostate it was 73.9%; in the experiment with SK-MEL-5 melanoma it was 74.2%. The growth in the experiment on UACC-62 melanoma is 80.5%; with LOX IMVI melanoma, 64.8%; in the experiment with SK-MEL-28 melanoma, 81.6%.

`CC1=CC(C)(C)NC(=S)N1c1ccc(S(=O)(=O)O)c2cccc(S(=O)(=O)O)c12`: the growth is 105% in the experiment on HCT-15 colon; 90.5% in the experiment on SNB-75 CNS; 109% with SNB-19 CNS; 113% in the experiment on U251 CNS; 92.5% in the experiment on PC-3 prostate; 101% in the experiment on SK-MEL-5 melanoma. In addition, the figures for the growth with UACC-62 melanoma, in the experiment on LOX IMVI melanoma and in the experiment on SK-MEL-28 melanoma were 97.5%, 107% and 112%, respectively.

Regarding `O=C(CS)Nc1ccc2ccccc2c1`, the growth is 75.9% in the experiment with HCT-15 colon; 112% in the experiment on SNB-75 CNS; 101% in the experiment with SNB-19 CNS; 98% in the experiment on U251 CNS; 70% in the experiment with PC-3 prostate; 91.9% in the experiment on SK-MEL-5 melanoma. Further, the growth is 94.1% with UACC-62 melanoma, 86.7% in the experiment on LOX IMVI melanoma and 102% in the experiment on SK-MEL-28 melanoma.

`CC(=O)c1ccc(C)c(N)c1`: the growth is 100% in the experiment on HCT-15 colon; 97.6% with SNB-75 CNS; 99% with SNB-19 CNS; 98.4% in the experiment on U251 CNS; 92.8% with PC-3 prostate; 110% in the experiment on SK-MEL-5 melanoma. Besides, the growth in the experiment with UACC-62 melanoma was 99.9%; in the experiment on LOX IMVI melanoma, 76.8%; in the experiment with SK-MEL-28 melanoma, 105%.

`CCc1nn(Cc2ccccc2)c2nc(C)c(CCc3ccccc3)c(Cl)c12`: the growth is 98.5% in the experiment on HCT-15 colon; 93.2% in the experiment on SNB-75 CNS; 80.2% in the experiment on SNB-19 CNS; 96.9% in the experiment with U251 CNS; 76% in the experiment with PC-3 prostate; 82.7% in the experiment on SK-MEL-5 melanoma. Further, the growth with UACC-62 melanoma was 84.5%; in the experiment with LOX IMVI melanoma, 92.6%; in the experiment with SK-MEL-28 melanoma, 107%.

With `O=C(O)C(Cc1ccccc1)C(=O)O`, the growth in the experiment with HCT-15 colon was 103%; in the experiment on SNB-75 CNS, 95.9%; with SNB-19 CNS, 106%; in the experiment on U251 CNS, 108%; in the experiment on PC-3 prostate, 94%; in the experiment with SK-MEL-5 melanoma, 89.6%. Further, the growth in the experiment on UACC-62 melanoma was 101%; with LOX IMVI melanoma it was 100%; in the experiment with SK-MEL-28 melanoma it was 113%.

For `COc1cc(OC)c2ccc(=O)oc2c1`, the growth is 96.4% in the experiment on HCT-15 colon; 85.3% in the experiment on SNB-75 CNS; 99% in the experiment with SNB-19 CNS; 98.8% in the experiment with U251 CNS; 100% in the experiment on PC-3 prostate; 107% with SK-MEL-5 melanoma. In addition, the figures for the growth with UACC-62 melanoma, in the experiment with LOX IMVI melanoma and with SK-MEL-28 melanoma were 95.5%, 96.6% and 115%, respectively.
